The results in this text go back to PubChem BioAssay AID743279 (National Center for Advancing Translational Sciences (NCATS), 2014).

Hit rate of the full screen: of about 360,000 compounds, about 17,000 (4.7%) were called active. About 5% were inconclusive and are not listed. No stated cut-off is given here; in the data, active means activity change below about -50%; inconclusive means mostly about -30% to -49%; inactive means weaker than that. What follows is part of a selection rich in actives, with near analogues and random picks from the rest.
On the % scale 0 is the no-effect control and ±100 the full control effect.

The assay is described as follows: qHTS for Inhibitors of Inflammasome Signaling: IL-1-beta AlphaLISA Primary Screen. Conditions: THP-1 LPS/ATP IL-1B secretion, 16 h; at 57.5 µM, hits give low values. The gist of the method: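 Secreted IL-1B measured by AlphaLISA bead assay after 16 h compound exposure of THP-1 cells; compounds (final up to 57.5 uM) added 1 h before LPS (250 ng/mL) and ATP (1.25 mM) stimulation; lower signal means less secretion.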
`Cc1ccc(OCCC(=O)OCC(=O)N2c3ccccc3NC(=O)C2(C)C)cc1`: the activity change is 11% (inactive).

Turning to `CCCCN(C(=O)c1cccc(N2C(=O)c3ccccc3C2=O)c1)c1c(N)n(CCCC)c(=O)[nH]c1=O`, the activity change is 13% (inactive).

On to `O=C1c2ccncc2C(=O)N1C1CCCCC1`, for which the activity change is -1.14% (inactive).

`O=C(CC(CC(=O)c1ccccc1)c1ccco1)c1ccccc1`: the activity change was 13.9% (inactive).

In the case of `CN(Cc1c(F)cccc1Cl)C(=O)COC(=O)Cn1cnc2ccccc2c1=O`, the activity change is 12.8% (inactive).

On to `COc1cccc(C=CC(=O)C=CC=Cc2ccccc2)c1`, for which the activity change was -59.4% (active).

In the case of `Cc1cc(C)nc(NNC2=CC(=O)CC(C)(C)C2)n1`, the activity change is 31.9% (inactive).

For `CC(C)C[C@H]1CN([C@@H](Cc2ccccc2)CN2CCC[C@@H]2CN2C(=O)C(=O)NC[C@@H]2Cc2ccc(O)cc2)C(=O)C(=O)N1CCc1ccccc1`, the activity change was 0% (inactive).

With `CC(C)(C)OC(=O)NNc1c2ccccc2nc2ccccc12`, the activity change is -75.9% (active).

Consider `CC(=C/c1ccccc1)/C=N/NC(=O)c1cc(C)oc1C`, for which the activity change is -1.83% (inactive).

As for `COc1ccc(-c2[nH][nH]c(=O)c2NC(=O)c2ccc([N+](=O)[O-])cc2)cc1`, the activity change was 16% (inactive).

Consider `COc1c(O)cccc1-c1nnn(CCC(=O)OCC(=O)c2ccccc2)n1`, for which the activity change was 14.4% (inactive).

As to `O=[N+]([O-])c1cccc(S(=O)(=O)NCc2ccccn2)c1`, the activity change was 11.4% (inactive).

Take `NC(CSC(c1ccccc1)(c1ccccc1)c1ccc(-c2ccccc2)cc1)C(=O)O` (stereo unspecified): the activity change is 1.83% (inactive).

As for `O=C(NC(=S)NC1CCCCC1)c1ccc(Cl)cc1`, the activity change was -21% (inactive).

For `CC(C)=C1SC(N2CCN(c3ccc(C)c(Cl)c3)CC2)=NC1=O`, the activity change was 25.2% (inactive).

Consider `Cc1cccc(N(C)C(=O)c2cc3c(=O)[nH]c4ccc(C)cc4c3s2)c1`, for which the activity change was 3.44% (inactive).

For `CCc1cc(C(=O)N(CC)CC(=O)Nc2c(F)cccc2F)sc1C`, the activity change was -0.176% (inactive).

As for `OCC1OC(n2cnc3c(N4CCCC4)ncnc32)C(O)C1O` (stereo unspecified), the activity change was 86.8% (inactive).

For the molecule `O=C1CC[C@@H](C(=O)N2CSC[C@@H]2C(=O)Nc2ccc(C(F)(F)F)cc2)N1`, the activity change is -1.13% (inactive).

As for `N#C/C=C(/c1ccc(F)cc1)N1CCOCC1`, the activity change was 11.5% (inactive).

Consider `CC(C)(C)c1ccc(S(=O)(=O)NC(=O)C2(C)CCN2C(=O)CC2CC2)cc1` (stereo unspecified), for which the activity change is -3.72% (inactive).

Consider `CCOC(=O)Nc1ccc2c(c1)N(C(=O)CCCl)c1ccccc1[S@]2=O`, for which the activity change was -96.5% (active).

Turning to `COc1ccc2sc(-c3ccc(N(C)C)cc3)c(-c3ccc4cc[nH]c4c3)c2c1`, the activity change was -13.1% (inactive).

As to `C#CCNC(=O)C[C@@H]1C[C@@]2(C(=O)OCC)CCCC=C2N(Cc2ccco2)C1=O`, the activity change is 43.1% (inactive).

`COc1ccc(-c2ccc3c(c2)C2CC3CCN2CCC#N)cc1` (stereo unspecified): the activity change is 12.2% (inactive).

For `COc1ccc(CN(C)Cc2nc3cc(OC)c(OC)cc3c(=O)[nH]2)c(OC)c1`, the activity change was 1.63% (inactive).

Take `COc1ccc(NC2CC(=O)N(C)C2=O)cc1` (stereo unspecified): the activity change was 19.6% (inactive).

With `CC1CCN(C(=S)c2cccc(O)c2)CC1`, the activity change was 10.7% (inactive).

As to `O=C(COC(=O)/C=C/c1ccc(Br)o1)Nc1cccc(S(=O)(=O)N2CCOCC2)c1`, the activity change was 13.8% (inactive).

Turning to `COc1cc(NC(=O)CSc2ccc(-c3cccnc3)nn2)cc(OC)c1`, the activity change was -13.8% (inactive).

On to `O=C(O)c1ccccc1N=N/C(=N/Nc1cc(S(=O)(=O)O)ccc1O)c1ccccc1`, for which the activity change is -57.4% (active).

`O=C(N/N=C/c1cccc(Br)c1)c1ccc(N2CCCC2=O)cc1`: the activity change is -55.3% (active).

With `COc1ccc(C)cc1S(=O)(=O)NC1CCCCC1`, the activity change was -4.98% (inactive).

For `CC(=O)NC(c1ccccc1)c1nc(-c2cccc(C(C)C)c2)cs1` (stereo unspecified), the activity change is -14.5% (inactive).

`Cc1ccc(S(=O)(=O)N2CCN(C(=O)COC(=O)/C=C/c3cccc(Cl)c3)CC2)c(C)c1`: the activity change was 23.3% (inactive).

Take `CCC(NC(=O)C1CCCC1)c1ccc(C)cc1` (stereo unspecified): the activity change was 31.4% (inactive).

For `Cc1ccc(NC(=O)c2cc(-c3ccccc3O)n[nH]2)cc1C`, the activity change was -6.84% (inactive).

For `CCC(C)(C)n1nnnc1CN1CCN(c2nc3ccc(C)cc3cc2C#N)CC1`, the activity change is -68.2% (active).

Take `Cc1cc(C(=O)NC2CCCc3c2cnn3-c2cccc(C)c2C)c(C)o1` (stereo unspecified): the activity change was -7.02% (inactive).

Take `CC1(C(=O)NCc2ccccc2)CN(S(C)(=O)=O)CC(=O)N1CC(F)(F)F` (stereo unspecified): the activity change was 30.7% (inactive).

In the case of `CC1=C(C(=O)N2CCOCC2)CC(CC(=O)NCC2CCCCC2)C(=O)N1Cc1ccc(F)cc1` (stereo unspecified), the activity change is 3.54% (inactive).

As for `O=C(c1ccncc1)N1CCN(c2ccc3ccccc3n2)CC1`, the activity change was 5.08% (inactive).

In the case of `Cc1cccc(-n2cc(CN3CCN(C(=O)c4ncn[nH]4)CC3)c(-c3cccc(F)c3)n2)c1`, the activity change is 0.119% (inactive).

In the case of `COc1ccc(CC(N)c2csc(NC(=O)NC(c3ccccc3)c3ccccc3)n2)cc1` (stereo unspecified), the activity change was -61.5% (active).

As for `CC(CO)NCC12CC3CC(CC(C3)C1)C2` (stereo unspecified), the activity change is 4.35% (inactive).

With `NC(=O)C1CCN(C(=O)c2cn(-c3ccccc3)nc2-c2cccnc2)CC1`, the activity change was -2.49% (inactive).

Consider `Cc1cccc(N2CCN(C(=O)/C=C/c3ccco3)CC2)c1C`, for which the activity change is -12.5% (inactive).

In the case of `CCCCC(=O)N(C)c1c(CC)nc2c(OCc3ccc(Cl)cc3Cl)cccn12`, the activity change was -54% (active).

In the case of `COC(=O)C[C@H]1C=C[C@H](NC(=O)c2ccc(F)cc2)[C@@H](CO)O1`, the activity change was -9.5% (inactive).

For `CCOc1ccc(NC(=O)CN(C)C(=O)c2c(C)noc2C)cc1OCC`, the activity change was 2.67% (inactive).

For `CCc1ccc(NC(=O)CN2C(=O)COc3ccc(S(=O)(=O)N4CCCC4)cc32)cc1`, the activity change was -54.9% (active).

Consider `COc1ccc(OC(C)C(=O)Nc2cccnc2)cc1` (stereo unspecified), for which the activity change was -0.423% (inactive).

`COc1ccc(CNC(=O)COC(=O)C(CCSC)N2C(=O)c3ccccc3C2=O)cc1` (stereo unspecified): the activity change is 5% (inactive).

As for `CN(CC(=O)Nc1ccc(Cl)cc1)C(=O)CNC(=O)c1ccc2ccccc2c1`, the activity change was -102% (active).

In the case of `CCCCCCCNC(=O)C1(CC2CC(c3cccc(Br)c3)=NO2)CCN(C(=O)c2cc(OCC)c(OCC)c(OCC)c2)CC1` (stereo unspecified), the activity change is -24.2% (inactive).

For the molecule `CC(C)CC1C(=O)N(Cc2cn(Cc3ccco3)nn2)CCS(=O)(=O)N1Cc1ccc(-c2ccc(Cl)c(Cl)c2)cc1` (stereo unspecified), the activity change was -82.3% (active).

In the case of `CCCCN1C(N)=NC[C@@H]1Cc1ccccc1`, the activity change was 5.9% (inactive).

Consider `O=C(Nc1nnc(CCOCCOCCc2nnc(NC(=O)c3ccco3)s2)s1)c1ccco1`, for which the activity change was -5.99% (inactive).

For the molecule `COc1ccccc1/C=C1\SC(=O)N(CCC(=O)N(C)C2CCS(=O)(=O)C2)C1=O` (stereo unspecified), the activity change is -15.1% (inactive).

As for `Cn1cnc(S(=O)(=O)N2C[C@@H](O)COC[C@@H]3O[C@H](CC(=O)NC4CCC4)CC[C@H]32)c1`, the activity change was 3.76% (inactive).

As for `CCCc1nn2c(=O)cc(CSCC(=O)Nc3cccc(C)c3)nc2s1`, the activity change was 19.5% (inactive).

As for `COc1cc2c(C(=O)N3CCN(C)CC3)c(CSc3ccccc3)n(C)c2cc1Br`, the activity change was -60.2% (active).

As for `CCOC(=O)COc1nc(C)cc(C(F)(F)F)c1C#N`, the activity change is -4.72% (inactive).

In the case of `CCn1c(=N)n(CC(=O)c2cccc(OC)c2)c2ccccc21`, the activity change was -63% (active).

For the molecule `CCc1cccc(C)c1NC(=O)COC(=O)CNC(=O)c1cccs1`, the activity change is 16.5% (inactive).

Turning to `CCN(CC)CCCNC(=O)c1cc2c(=O)[nH]c3ccc(C)cc3c2s1`, the activity change is -65.6% (active).

Regarding `COc1cc([N+](=O)[O-])cc([N+](=O)[O-])c1NC(=O)N1CCOCC1`, the activity change is -92.7% (active).

For `CC1=CC(C)(C)Nc2ccc(OC(=O)C(Cc3ccccc3)N3C(=O)C4CCCCC4C3=O)cc21` (stereo unspecified), the activity change was -94.7% (active).

Consider `O=Nc1c(O)cc(O)c2ccccc12`, for which the activity change was -2.52% (inactive).

Regarding `Cc1ccc(CS(=O)Cc2ccc(C(=O)N3CCOCC3)o2)cc1` (stereo unspecified), the activity change was 41.9% (inactive).

Regarding `Cc1cccc(OCC(O)CN2CCN(CCN3C(=O)c4cccc5cccc(c45)C3=O)CC2)c1C` (stereo unspecified), the activity change is -52.3% (active).

`CC(C)(C)N1CC(c2nc3ccccc3n2Cc2ccc(F)cc2)CC1=O` (stereo unspecified): the activity change is -16.1% (inactive).

For `O=[N+]([O-])c1ccc(N/N=C/c2ccccc2)cc1`, the activity change was -59.6% (active).

On to `Cc1ccn(CC(=O)NC2CCCN(Cc3ccccc3F)C2)n1` (stereo unspecified), for which the activity change is -22.3% (inactive).

In the case of `C[C@@H]1CN([C@H](C)CO)C(=O)CCCn2nncc2CO[C@@H]1CN(C)C(=O)OCc1ccccc1`, the activity change was -18.7% (inactive).

Consider `COc1ccc(NC(=O)N2CCC(Cc3ccccc3)CC2)cc1`, for which the activity change is -50.3% (active).

Consider `CNC(=O)/C(C#N)=C/c1c(F)cccc1Cl`, for which the activity change is -84.3% (active).

Consider `CC1(C(=O)NCc2ccc(F)c(F)c2)Cc2c(-c3ccc4c(c3)OCO4)ccnc2O1` (stereo unspecified), for which the activity change was 46.6% (inactive).

Consider `COc1cc2c(cc1OC)CN(CC(=O)Nc1ccc(F)cc1)CC2`, for which the activity change is 14% (inactive).

`N#C/C(=C/c1ccc(N2CCCCC2)o1)C(=O)NCCc1c[nH]c2ccccc12`: the activity change is -56.8% (active).

Take `CCN(CC)C(=O)C1=C(C)N(Cc2ccc(OC)cc2)C(=O)C(CC(=O)NCCCCc2ccccc2)C1` (stereo unspecified): the activity change was -14.3% (inactive).

On to `CN/C(=C\[N+](=O)[O-])NCCSCc1csc(CN(C)C)n1`, for which the activity change is 0.154% (inactive).

As to `CCN(CC)CCCN=C(N)N`, the activity change is -17.5% (inactive).

For `Cc1ccc(S(=O)(=O)N2CCN(C(=O)c3ccc(-n4cncn4)c([N+](=O)[O-])c3)CC2)cc1`, the activity change is -5.16% (inactive).

On to `Cc1ccccc1OS(=O)(=O)c1cccc([N+](=O)[O-])c1`, for which the activity change is 27.3% (inactive).

As for `COc1cnn(-c2ccc([N+](=O)[O-])cc2)c(=O)c1Cl`, the activity change is -16.9% (inactive).

In the case of `Cc1cccc(C)c1NC(=O)CNC(=O)c1c(C)nn(-c2ccccc2)c1C`, the activity change is -13.7% (inactive).

As to `CCNC(=O)CCc1nc(-c2ccc(C(C)(C)C)cc2)no1`, the activity change was -3.31% (inactive).

For the molecule `CCC(C(=O)NC(C)(C)C)n1c(-c2ccccc2)nc2ccccc21` (stereo unspecified), the activity change was 3.76% (inactive).

Consider `Nc1ncnc2c1ncn2[C@@H]1O[C@H](CNC(=O)[C@H](N)Cc2cccnc2)[C@@H](O)[C@H]1O`, for which the activity change was -4.6% (inactive).
